PubChem BioAssay (NCATS)
“And” between values parts separate entries of the source, which are not always exact repeats. Equal entries are not always repeated. Inconclusive results are not listed. The source made the active and inactive calls. Unless noted, calls come from the whole dose curve; as a rule, active = well fitted curve in the direction sought with a large enough effect; inconclusive = small, poorly fitted or top-dose-only effect, or another doubt; inactive = no such curve, though single readings can be large; an effect the other way counts as inactive or inconclusive.

Experiments:
[1] = Cell Viability - BJ (AID 421; calls by dose curve;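 note: potency is the fitted concentration of half-maximal effect; cells exposed to compound for 40 hours at 37 °C before readout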); settings: BJ fibroblast viability, qHTS
Procedure, shortened: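 Luminescent ATP signal (CellTiter-Glo, 20 min at room temperature) served as the read-out of viable BJ cells after 40 hours of compound treatment. Responses were scaled between DMSO and 100 uM tamoxifen, and AC50 values were obtained by Hill modeling.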

[2] = Cell Viability - HepG2 (AID 433; calls by dose curve;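 note: potency is the fitted concentration of half-maximal effect; potency for ATP loss meaning cytotoxicity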); settings: qHTS
Procedure, shortened: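 In this qHTS format, a 40 h, 37 °C compound incubation of HepG2 cells in complete medium precedes a 20 min CellTiter-Glo step at room temperature. Tamoxifen and doxorubicin serve as positive controls; Hill-equation fits yield AC50.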

[3] = Cell Viability - N2a (AID 540); settings: N2a mouse neuroblastoma cell viability; activity change, negative = cytotoxicity: at 92.2 µM (top of the series);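 note: plate controls were DMSO alone for no effect and tamoxifen control for full effect; nearly all actives have a fitted effect of over 45% in size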
Procedure, shortened: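 In this qHTS cytotoxicity screen, ATP-dependent luciferase luminescence reports viable N2a cells after a 40 hr compound exposure in complete culture medium. Potencies are AC50 values from standard Hill equation fits.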

[4] = Cell Viability - H-4-II-E (AID 543); settings: H-4-II-E rat hepatoma viability; series mostly up to 92.2 µM; note: % is set by controls: 0 for no effect and ±100 for the full control effect; nearly all actives have a fitted effect of over 35% in size
Procedure, shortened: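 AC50 from Hill-modelled qHTS concentration-response curves. H-4-II-E rat hepatoma cells in complete medium, 40 hr exposure at 37 °C, viability by CellTiter-Glo ATP luminescence.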

[5] = MultiTox-Fluor Cytotoxicity Assay - LYMP1-002 - Live Cells (AID 955); settings: LYMP1-002 lymphoblastoid live-cell protease fluorescence viability; series mostly up to 46.1 µM;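 note: cells exposed to compound for 16 hours; % is set by controls: 0 for no effect and ±100 for the full control effect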
Procedure, shortened: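 In this qHTS viability format, lymphoblastoid cells (LYMP1-002, human) received compound for 16 hr at 37 C. Fluorogenic GF-AFC cleavage by viable cells was detected at 405/510 nm after 1 h at room temperature.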

[6] = MultiTox-Fluor Cytotoxicity Assay - LYMP1-002 - Dead Cells (AID 960); settings: LYMP1-002 lymphoblastoid cells, dead-cell protease fluorescence; series mostly up to 46.1 µM;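 note: 0% = DMSO and 100% = tetraoctylammonium bromide; nearly all actives have a fitted effect of over 60% in size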
Procedure, shortened: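 Concentration-dependent increases in membrane-leaked protease activity are quantified in LYMP1-002 cells after 16 hr treatment; values are normalized against DMSO and tetraoctylammonium bromide (15 uM) controls and AC50 derived by Hill modeling.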

[7] = Cell Viability - LYMP1-003 - Assay at 40 hr (AID 964); settings: LYMP1-003 lymphoblastoid viability; series mostly up to 92.2 µM; note: % is set by controls: 0 for no effect and ±100 for the full control effect; nearly all actives have a fitted effect of over 60% in size
Procedure, shortened: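 Acute toxicity is scored as a concentration-dependent loss of intracellular ATP in LYMP1-003 cells (2500/well, complete medium) after 40 hr at 37 C, measured by CellTiter-Glo luminescence; AC50 values derive from standard Hill modelling.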

[8] = Cell Viability - LYMP2-004 (AID 966); settings: LYMP2-004 lymphoblastoid cell viability, qHTS; series mostly up to 92.2 µM;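 note: cells exposed to compound for 24 h; plate controls were DMSO only for no effect and tetraoctylammonium bromide control for full effect; nearly all actives have a fitted effect of over 65% in size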
Procedure, shortened: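 Viable-cell number estimated from ATP luminescence (CellTiter-Glo) in 2500 human lymphoblastoid cells/well after 24 hr at 37 C with compound. AC50 fitted to the standard Hill equation.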

[9] = Cell Viability - LYMP2-013 (AID 970); settings: LYMP2-013 lymphoblastoid cells viability; series mostly up to 92.2 µM;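 note: cells exposed to compound for 24 h at 37 °C; 0% = DMSO only and full inhibition = tetraoctylammonium bromide control; nearly all actives have a fitted effect of over 55% in size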
Procedure, shortened: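 In complete culture medium, human lymphoblastoid cells were dosed for 24 hr at 37 C, with tetraoctylammonium bromide (6.4pM to 92 uM) as positive control. Viability reflects luciferase-based ATP signal; AC50 derived from concentration-response curves.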

[10] = Cell Viability - LYMP2-002 (AID 977); settings: LYMP2-002 lymphoblastoid cell viability, qHTS; series mostly up to 92.2 µM;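 note: compound exposure lasted 24 h at 37 °C; plate controls were DMSO only for no effect and 92 µM tetraoctylammonium bromide for full effect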
Procedure, shortened: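 In this qHTS viability screen, 2500 human lymphoblastoid cells per well receive compound for 24 hr at 37 C, and luciferase-based ATP luminescence gives the viability signal. Tetraoctylammonium bromide serves as positive control.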

[11] = Cell Viability - LYMP2-016 (AID 984); settings: LYMP2-016 lymphoblastoid cell viability, qHTS; series mostly up to 92.2 µM;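 note: cells exposed to compound for 24 hours at 37 °C; % is set by controls: 0 for no effect and ±100 for the full control effect; nearly all actives have a fitted effect of over 55% in size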
Procedure, shortened: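 Concentration-dependent ATP depletion measured in LYMP2-016 lymphoblastoid cells, 24 h, 37 C; luciferase-based luminescent detection; Hill-equation AC50.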

[12] = Cell Viability - LYMP2-018 (AID 985); settings: LYMP2-018 lymphoblastoid cells, viability (qHTS); series mostly up to 92.2 µM;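 note: plate controls were DMSO only for no effect and tetraoctylammonium bromide at 92 µM for full effect; nearly all actives have a fitted effect of over 50% in size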
Procedure, shortened: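 In this qHTS viability assay, cells are treated for 24 hr and cellular ATP is quantified by luciferase-based luminescence, with tetraoctylammonium bromide as positive control.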

[13] = Cell Viability - LYMP2-020 (AID 986); settings: series mostly up to 92.2 µM;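 note: cells exposed to compound for 24 h at 37 °C; plate controls were DMSO only for no effect and tetraoctylammonium bromide at 92 µM for full effect; nearly all actives have a fitted effect of over 55% in size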
Procedure, shortened: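 Cells at 2500 per well receive a 24 hr compound exposure at 37 C. Viability is measured as ATP-dependent luciferase luminescence, with AC50 modeled from qHTS concentration-response curves.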

[14] = Cell Viability - LYMP2-022 (AID 987); settings: LYMP2-022 lymphoblastoid cell viability; series mostly up to 92.2 µM;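 note: 0% = DMSO alone and full effect = tetraoctylammonium bromide at 92 µM; nearly all actives have a fitted effect of over 55% in size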
Procedure, shortened: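 In this qHTS cytotoxicity screen, compound titrations were incubated 24 hr at 37 C with human lymphoblastoid cells in complete medium. Luciferase-based ATP luminescence provided the viability signal.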

[15] = qHTS assay for small molecule antagonists of retinoid X receptor alpha signaling (AID 588546; active = well fitted inhibition curve with a large enough effect in the signal ratio, with a control signal flat, not every such curve was filed as active; the % refers to the signal ratio;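 note: cells stimulated with 9-cis-retinoic acid as agonist; % is set by controls: 0 for no effect and ±100 for the full control effect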); settings: HEK293T RXRa-UAS-bla, beta-lactamase ratio, antagonist mode; measured here: W530 green channel, cytotoxicity proxy
Procedure, shortened: (§1)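 Beta-lactamase reporter inhibition, read as CCF4 fluorescence ratio (ex 405, em 460/530 nm) after 2 h at RT. HEK293T UAS-bla cells, 2500/well, were stimulated with 9-cis-RA at 500 or 100 nM final alongside test compound for 18 h at 37 C.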

[16] = target: Retinoic acid receptor RXR-alpha (Homo sapiens) (UniProt P19793); assay: as above; settings: HEK293T RXRa-UAS-bla, beta-lactamase ratio, antagonist mode
Chain of Retinoic acid receptor RXR-alpha (Homo sapiens) (P19793 whole entry, looked up): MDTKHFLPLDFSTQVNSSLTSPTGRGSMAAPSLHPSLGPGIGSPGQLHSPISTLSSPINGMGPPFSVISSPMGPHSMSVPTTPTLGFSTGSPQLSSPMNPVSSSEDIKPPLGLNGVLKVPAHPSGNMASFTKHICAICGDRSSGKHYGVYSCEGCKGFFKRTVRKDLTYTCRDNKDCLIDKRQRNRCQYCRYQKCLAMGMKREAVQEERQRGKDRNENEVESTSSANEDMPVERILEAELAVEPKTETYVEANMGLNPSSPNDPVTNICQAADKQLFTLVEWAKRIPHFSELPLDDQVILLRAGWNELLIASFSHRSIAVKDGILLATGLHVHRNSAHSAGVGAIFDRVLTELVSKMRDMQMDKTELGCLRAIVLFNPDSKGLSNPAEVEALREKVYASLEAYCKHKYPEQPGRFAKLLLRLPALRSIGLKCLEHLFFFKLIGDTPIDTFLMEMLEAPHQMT
Procedure, shortened: as §1

[17] = target: Thyroid hormone receptor beta (Homo sapiens) (UniProt P10828); assay: qHTS assay for small molecule antagonists of thyroid hormone receptor beta signaling (AID 588547; active = well fitted inhibition curve with a large enough effect in the signal ratio, with a control signal flat, not every such curve was filed as active; the % refers to the signal ratio;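 note: cells stimulated with 0.4 nM T3 agonist during compound exposure; % is set by controls: 0 for no effect and ±100 for the full control effect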); settings: TR-UAS-bla HEK293, beta-lactamase ratio, antagonist mode, 18 h
Chain of Thyroid hormone receptor beta (Homo sapiens) (P10828 whole entry, looked up): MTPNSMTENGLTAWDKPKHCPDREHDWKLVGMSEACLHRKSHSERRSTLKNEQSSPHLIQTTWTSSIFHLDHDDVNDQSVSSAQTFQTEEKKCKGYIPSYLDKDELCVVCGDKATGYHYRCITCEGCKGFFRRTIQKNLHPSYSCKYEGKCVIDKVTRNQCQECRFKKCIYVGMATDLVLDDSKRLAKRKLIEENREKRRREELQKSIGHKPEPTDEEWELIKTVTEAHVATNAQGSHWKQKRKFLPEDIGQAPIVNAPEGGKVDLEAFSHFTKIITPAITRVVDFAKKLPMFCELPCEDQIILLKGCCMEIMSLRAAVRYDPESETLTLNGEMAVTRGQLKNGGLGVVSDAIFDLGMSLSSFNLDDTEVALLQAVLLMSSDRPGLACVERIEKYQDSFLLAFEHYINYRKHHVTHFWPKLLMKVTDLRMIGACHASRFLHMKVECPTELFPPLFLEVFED
Procedure, shortened: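 TR-UAS-bla GripTite HEK293 cells in 2% charcoal/dextran FBS medium were preincubated 4 h at 37 C, given compound (0.59 nM to 92 uM) plus 0.4 nM T3 (final) for 18 h, then CCF4 for 2 h at RT; Hill fit gave IC50.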

[18] = qHTS assay for environmental chemicals that activate the Aryl hydrocarbon Receptor (AhR) signaling pathway (AID 651777); settings: 1A2-DRE human hepatoma cells, luciferase, 24 h; activation: stronger effect = higher value; note: % of control where 0% means no effect; nearly all actives have a fitted effect of over 15% in size
Procedure, shortened: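 1A2-DRE human hepatoma reporter line; 1,200 cells/well; cmpd or DMSO 24 h, 37 C/5% CO2; One-Glo 30 min RT; luciferase lum.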

[19] = target: Nuclear receptor subfamily 1 group I member 2 (Rattus norvegicus) (UniProt Q9R1A7); assay: qHTS assay for small molecule activators of the rat pregnane X receptor (rPXR) signaling pathway (AID 651751; call rule not given here; note: 0% is about no effect); settings: rPXR reporter cells, luciferase (One-Glo), 24 h
Chain of Nuclear receptor subfamily 1 group I member 2 (Rattus norvegicus) (Q9R1A7 whole entry, looked up): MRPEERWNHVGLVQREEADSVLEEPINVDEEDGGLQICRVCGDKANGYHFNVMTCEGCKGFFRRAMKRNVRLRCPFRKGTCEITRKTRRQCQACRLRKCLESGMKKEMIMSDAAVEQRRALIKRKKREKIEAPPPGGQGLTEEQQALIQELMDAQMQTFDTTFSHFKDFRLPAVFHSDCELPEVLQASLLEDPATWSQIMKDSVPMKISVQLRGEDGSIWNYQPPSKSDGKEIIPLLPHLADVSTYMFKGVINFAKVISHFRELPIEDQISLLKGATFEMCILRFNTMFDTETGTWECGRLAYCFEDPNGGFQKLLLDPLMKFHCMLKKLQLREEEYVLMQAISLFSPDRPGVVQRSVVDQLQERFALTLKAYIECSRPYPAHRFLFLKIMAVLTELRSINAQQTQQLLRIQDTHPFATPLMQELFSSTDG

[20] = target: Mitogen-activated protein kinase 10 (Mus musculus) (UniProt Q61831); assay: JNK3 AlphaScreen Assay (AID 530; active = well fitted curve in either direction with a large enough effect, not every such curve was filed as active;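 note: kinase came from lysate of stimulated human HepG2 cells; signal reports phosphorylation of biotinylated GST-cJun 1-79 at Ser73 with 10 µM ATP; % is set by controls: 0 for no effect and ±100 for the full control effect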); settings: JNK3 lysate, c-Jun phosphorylation; series mostly up to 11.4 µM
Procedure, shortened: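 Biotinylated GST-cJun(1-79) served as substrate for JNK3 in HepG2 lysates stimulated with IL-1beta and TNF-alpha. ATP was 10 uM final, pH 7.6. Ser73 phosphorylation was quantified by AlphaScreen (680 nm excitation).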

CCCCCCCCC1CO1 (centres undefined)
inactive: Potency [1] > 92 µM | Potency [2] > 92 µM | activity change, negative = cytotoxicity [3] -1.38% | Potency [4] | outcome [5] | Potency [6] | Potency [7] | Potency [8] | Potency [9] | Potency [10] | Potency [11] | Potency [12] | Potency [13] | Potency [14] | max response [16] -3.61% | activity change % (negative = inhibition) [17] 2.22% | activation [18] 0.826% | max response [19] -2.96%
-6.6%: max response [15]

Cc1ccccc1OCC1CO1 (centres undefined)
-1.65%: max response [15]
inactive: Potency [1] > 92 µM | Potency [2] > 92 µM | Potency [20] | activity change, negative = cytotoxicity [3] -6.29% | Potency [4] | outcome [5] | Potency [6] | Potency [7] | Potency [8] | Potency [9] | Potency [10] | Potency [11] | Potency [12] | Potency [13] | Potency [14] | max response [16] 0.471% | activity change % (negative = inhibition) [17] -11% | activation [18] -0.0777% | max response [19] 0.751%

CC(/C=C/C=C(C)/C=C/C(=O)O)=C\C=C\C=C(C)\C=C\C=C(C)\C=C\C(=O)O
-20%: max response [15]
inactive: Potency [1] > 92 µM | Potency [2] > 92 µM | Potency [20] | activity change, negative = cytotoxicity [3] -5.79% | Potency [4] | outcome [5] | Potency [6] | Potency [7] | Potency [9] | Potency [10] | Potency [11] | Potency [12] | Potency [13] | max response [16] 16.8% | activity change % (negative = inhibition) [17] -2.15% | activation [18] 9.06% | max response [19] 10.8%

CCCCC(CC)COCCCN (centres undefined)
inactive: Potency [1] > 92 µM | Potency [2] > 92 µM | Potency [20] | Potency [4] | outcome [5] | Potency [6] | Potency [7] | Potency [8] | Potency [9] | Potency [10] | Potency [11] | Potency [13] | Potency [14] | max response [16] 10.8% | activity change % (negative = inhibition) [17] 3.53% | activation [18] -0.398% | max response [19] 1.77%
3.99%: max response [15]

Nc1ccccc1O
inactive: Potency [1] > 92 µM | Potency [2] > 92 µM | Potency [20] | Potency [4] | outcome [5] | Potency [6] | Potency [9] | Potency [10] | Potency [11] | Potency [12] | Potency [13] | max response [16] -7.25% | activity change % (negative = inhibition) [17] -12.3%
21.2%: max response [15]

CC(=O)OCc1ccc2c(c1)OCO2
inactive: Potency [1] > 92 µM | Potency [2] > 92 µM | Potency [20] | activity change, negative = cytotoxicity [3] -15.3% | Potency [4] | outcome [5] | Potency [6] | Potency [8] | Potency [9] | Potency [10] | Potency [11] | Potency [12] | Potency [13] | Potency [14] | max response [16] 24.9% | activity change % (negative = inhibition) [17] -11.5% | activation [18] 1.36% | max response [19] -6.58%
8.84%: max response [15]

O=C1OC(=O)c2ccccc21
4.94%: max response [15]
inactive: Potency [1] > 92 µM | Potency [2] > 92 µM | Potency [20] | activity change, negative = cytotoxicity [3] -28.6% | Potency [4] | outcome [5] | Potency [6] | Potency [7] | Potency [8] | Potency [9] | Potency [10] | Potency [11] | Potency [12] | Potency [13] | Potency [14] | max response [16] 20.4% | activity change % (negative = inhibition) [17] 1.82%

Nc1cc([N+](=O)[O-])ccc1O
-1.99% and 10.2%: max response [15]
inactive: Potency [1] > 92 µM | Potency [2] > 92 µM | Potency [20] | Potency [4] | outcome [5] | Potency [6] | Potency [7] | Potency [8] | Potency [9] | Potency [10] | Potency [11] | Potency [12] | Potency [13] | Potency [14] | max response [16] 2.5% and -26.6% | activity change % (negative = inhibition) [17] 11.2% and 4.34% | activation [18] 12.6% and 2.53% | max response [19] 5.65% and 2.03%

Brc1cc(Oc2cc(Br)c(Br)c(Br)c2Br)c(Br)c(Br)c1Br
inactive: Potency [1] > 92 µM | Potency [2] > 92 µM | Potency [20] | activity change, negative = cytotoxicity [3] -25% | Potency [4] | outcome [5] | Potency [6] | Potency [7] | Potency [8] | Potency [9] | Potency [10] | Potency [11] | Potency [12] | Potency [13] | Potency [14] | max response [16] 8.94% and -3.66% | activity change % (negative = inhibition) [17] 1.8% and 9.48% | activation [18] -1.15% and -2.65% | max response [19] 2.26% and 7.81%
11.5% and 5.63%: max response [15]

CCCC(=O)OC(=O)CCC
inactive: Potency [1] > 92 µM | Potency [2] > 92 µM | Potency [20] | activity change, negative = cytotoxicity [3] -12.9% | Potency [4] | outcome [5] | Potency [6] | Potency [7] | Potency [8] | Potency [9] | Potency [10] | Potency [11] | Potency [12] | Potency [13] | Potency [14] | max response [16] 2.23% and 15.8% | activity change % (negative = inhibition) [17] 18.6% and 0.261% | activation [18] 0.206% and -0.322% | max response [19] -1.94% and 0.492%
-8.03% and -4.72%: max response [15]

O=C(Cl)c1ccc([N+](=O)[O-])cc1
-4.54%: max response [15]
inactive: Potency [1] > 92 µM | Potency [2] > 92 µM | Potency [20] | activity change, negative = cytotoxicity [3] 7.26% | Potency [4] | outcome [5] | Potency [6] | Potency [7] | Potency [8] | Potency [9] | Potency [10] | Potency [11] | Potency [12] | Potency [13] | Potency [14] | max response [16] 11.8% | activity change % (negative = inhibition) [17] 12% | max response [19] -6.29%
